Data reported in the supplement of paper PMC11219838.
Unmarked numbers belong to inactive results.

Tests used:
[1] = system: Caenorhabditis elegans dauer (daf-2(e1370)); assay: proportion of mobile C. elegans dauer larvae relative to DMSO control (fraction of DMSO control); higher = more viable, less nematicidal, active = 0.63 or less; extreme values may be limits of the assay; conditions: 60 µM; 5 days; temperature: 20 °C
Outline: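 The proportion of mobile worms, relative to DMSO wells, was scored by dissection microscope and averaged over two biological replicates. Worms were C. elegans dauers, about 20 per well in liquid NGM in 96-well plates, generated from synchronized larvae on MYOB plates with E. coli OP50 at 25 °C for 48 h. They were treated with compound pinned to 60 µM final (0.6% v/v DMSO) and kept in sealed plates shaken at 200 rpm for 5 days at 20 °C.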

[2] = system: Ditylenchus dipsaci; assay: proportion of mobile D. dipsaci (mixed stage) relative to DMSO control (fraction of DMSO control); higher = more viable, less nematicidal, active = 0.86 or less; extreme values may be limits of the assay; conditions: 60 µM; 5 days; temperature: 20 °C
Outline: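 Mobility, expressed relative to DMSO controls, is the mean of two biological replicates. The test organisms were D. dipsaci grown on pea plants in Gamborg B-5 agar and extracted into water by filter funnel, with about 20 added per well of a 96-well plate in distilled water. Compound was pinned to 60 µM final (0.6% v/v DMSO), plates were sealed and shaken at 200 rpm for 5 days at 20 °C, and mobile worms were scored under a microscope once 2 µL 1 M NaOH had been added.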

Row | Structure (SMILES) | proportion of mobile C. elegans dauer larvae [1] | proportion of mobile D. dipsaci [2]
1 | CC(C)Oc1ccc(-c2nc(-c3cccnc3)no2)cc1 | 0 (active) | 0.675 (active)
2 | Cc1cccc(-c2nnc(SCC(=O)NCCc3ccccc3)o2)c1 | 1 | 1
3 | Cc1ccc(-c2noc(-c3ccc(-n4nncc4C)cc3)n2)cc1 | 1 | 1
4 | c1coc(-c2nc(-c3cccs3)no2)c1 | 1 | 1
5 | O=C(CSc1nnc(-c2cccc(Cl)c2)o1)Nc1ccccc1 | 1 | 1
6 | Cc1ccc(C)c(OCc2nc(-c3ccccc3Cl)no2)c1 | 1 | 1
7 | Cc1cccc(-c2noc(COc3ccc(C)cc3C)n2)c1 | 1 | 1
8 | Cc1ccc(-c2nc(-c3cccc(C(F)(F)F)c3)no2)cc1 | 1 | 1
9 | O=C(CSc1nnc(-c2ccccc2)o1)OCc1ccccc1 | – | 1
10 | COc1nc2ccc(C)cc2cc1-c1noc(-c2cccnc2)n1 | 1 | 1
11 | O=C(CSc1nnc(-c2ccco2)o1)Nc1ccc(Br)cc1 | 1 | 1
12 | Cc1ccccc1CSc1nnc(-c2ccco2)o1 | – | 1
13 | CCc1ccc(NC(=O)CSc2nnc(-c3ccco3)o2)cc1 | 1 | 1
14 | Cc1ccc(-c2noc(-c3cc(C)cc(C)c3)n2)cc1 | 1 | 1
15 | COC(=O)c1ccc(Cl)c(NC(=O)CSc2nnc(-c3ccc(Cl)cc3)o2)c1 | – | 1
16 | Cc1ccccc1OCc1nc(-c2ccccc2)no1 | 1 | 1
17 | COc1cccc(-c2nc(-c3ccc(C)cc3)no2)c1 | 0 (active) | 1
18 | Brc1ccc(CSc2nnc(-c3cccnc3)o2)cc1 | – | 1
19 | Clc1ccc(CSc2nnc(-c3ccccc3)o2)c(Cl)c1 | 1 | 1
20 | Cc1cccc(-c2noc(-c3ccc(Cl)cc3)n2)c1 | – | 1
21 | Cc1ccc(-c2nnc(SCC(=O)Nc3ccc(Br)c(C)c3C)o2)cc1 | 1 | 1
22 | CCn1c(SCc2ccc(OC)cc2)nnc1-c1ccco1 | – | 1
23 | COc1ccc(CCC(=O)Nc2ccc(-c3noc(-c4ccc(F)cc4)n3)cc2)cc1 | 1 | 1
24 | Cc1cc(C)cc(OCc2nc(-c3cc(C)nc4ccccc34)no2)c1 | 1 | 1
25 | CC(C)c1ccc(OCc2nc(-c3ccccn3)no2)cc1 | – | 1
26 | COc1nc(-c2ccc(Cl)cc2)ccc1-c1noc(-c2ccncc2)n1 | 1 | 1
27 | Cc1ccc(SCc2nc(-c3ccc(C)cc3)no2)cc1 | 1 | 1
28 | COc1ccc(NC(=O)CSc2nnc(-c3ccccc3C)o2)cc1 | – | 1
29 | COc1ccc(-c2noc(-c3cccc(Br)c3)n2)cc1 | 1 | 1
